Rows were chosen to be rich in hits. Some 1.9% of all compounds tested hit in one or more screens of this group.
dFosB activator: enhances mouse delta FosB homodimer DNA binding; P13346; purified delta FosB, TAMRA-CDK5 oligo fluorescence polarization; percent of positive-control signal above neutral wells; activation, % at 25 µM; 0.99% of 340,000 active; AID 493131;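 active = mean activation above about 17%, with every replicate also reaching it, limit read from the data, passing the limit was not always enough; inconclusive = only one of the two conditions met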
Target sequence (P13346 whole entry, looked up): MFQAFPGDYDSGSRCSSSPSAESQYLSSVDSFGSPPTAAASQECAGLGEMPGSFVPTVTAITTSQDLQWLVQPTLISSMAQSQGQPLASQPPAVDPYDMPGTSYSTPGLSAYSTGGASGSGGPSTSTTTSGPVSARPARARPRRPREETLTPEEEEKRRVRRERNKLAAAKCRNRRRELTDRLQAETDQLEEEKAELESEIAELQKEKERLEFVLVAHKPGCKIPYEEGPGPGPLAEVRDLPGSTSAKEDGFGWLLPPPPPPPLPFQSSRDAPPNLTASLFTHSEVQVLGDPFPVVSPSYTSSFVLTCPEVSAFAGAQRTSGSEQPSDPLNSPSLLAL
Neddylation inh: blocks human cullin neddylation; AID 651699; inhibition, % at 25 µM; TR-FRET cullin neddylation, biochemical; 0.58% of 360,000 active; P61081+Q13564; in the data active = inhibition above about 36%
Bfl-1 A1 inh: inhibitors of the anti-apoptotic protein A1, read as caspase activation; MEF A1-2A-BIM cells, Caspase-Glo 3/7 luminescence, 3 h; percent of clofoctol response, vehicle zero; caspase activation, % (concentration not given with the values); 0.066% of 330,000 active; AID 2462;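 active = over half of replicate activation scores above 10%, or exactly half above 10 with the replicate mean above 10; inconclusive = replicate mean below 10 yet half the replicates above 10; inactive = over half of replicates below 10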
Vif imaging: HIV Vif inhibition; HEK293T cells, Vif self-association by quenched fluorescence, imaging, 24 h; inhibition, % at 7.49 µM; 0.35% of 340,000 active; AID 602346; in the data active = inhibition above about 50%, passing the limit was not always enough; inconclusive = no clear call, values can overlap the other calls; inactive = below about 31%
GSIS activator: primary screen for activators of insulin secretion dependent on glucose, INS-1E cells, GLuc reporter luminescence; activation, % at 16.6 µM; AID 743287; INS-1E GLuc reporter insulin secretion, 2-3 h; 0.61% of 370,000 active;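 active = lowest replicate activation of at least 40%, so every replicate reaches that level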
Of the large screens only hits and unclear results are named; the others gave an inactive call.

Oc1ccc(C[C@@H](CN2CCCC2CN2C(=S)NC[C@@H]2Cc2ccccc2)N2C[C@H](Cc3ccccc3)N(CC3CCCCC3)C2=S)cc1 (stereo partly specified)	none (no result: dFosB activator, Bfl-1 A1 inh, Vif imaging, GSIS activator)
COC(=O)c1nc(N)sc1-c1ccccc1	Neddylation inh 40
O=C(C[C@H]1C=C[C@H](NC(=O)c2ccc(F)cc2)[C@H](CO)O1)NCc1ccncn1	none (no result: dFosB activator, Neddylation inh, Bfl-1 A1 inh, Vif imaging)
COc1ccccc1CC(=O)Nc1cc(Cl)ccc1O	none
COc1ccc2c3c(n(C)c2c1)[C@@H](CO)N(Cc1ccncc1)CC31CN(C(=O)C2CCCC2)C1	none (no result: dFosB activator, Neddylation inh, Bfl-1 A1 inh, Vif imaging)
CC(C)NC(=O)C1CCCN(c2nnc(-n3cccc3)s2)C1 (stereo unspecified)	none (no result: Vif imaging)
CC(OC(=O)c1ccc(S(C)(=O)=O)c([N+](=O)[O-])c1)C(=O)NC1C2CC3CC(C2)CC1C3 (stereo unspecified)	GSIS activator 142.9 (no result: dFosB activator, Bfl-1 A1 inh)
C[C@@H]1CCCCO[C@H](CN(C)Cc2ccncc2)[C@H](C)CN([C@@H](C)CO)C(=O)c2cc(NC(=O)Nc3ccc(C(F)(F)F)cc3)ccc2O1	none (no result: dFosB activator, Neddylation inh, Bfl-1 A1 inh, Vif imaging)
O=C(c1ccc(S(=O)(=O)Cc2cc(F)ccc2F)c([N+](=O)[O-])c1)N1CCCC1	GSIS activator 75.6
Cc1cc(C)cc(C(=O)OCC(=O)NC2CCCC2)c1	none
O[C@H]1C[C@H](c2ccccc2)N(CC2CCCCC2)C[C@@H]1n1cc(C2CC2)nn1	GSIS activator 143.0 (no result: dFosB activator, Bfl-1 A1 inh, Vif imaging)
O=C(O)c1cccc(N2CCCC2)c1	Neddylation inh 39 (not shown: GSIS activator)
COc1ccc(S(=O)(=O)Nc2ccc3c(c2)C(=O)N([C@H](C)CO)C[C@H](C)[C@H](CN(C)C(=O)NC(C)C)O3)cc1	none (no result: dFosB activator, Neddylation inh, Bfl-1 A1 inh, Vif imaging)
CCN1/C(=C/C=C/c2oc3ccc(-c4ccccc4)cc3[n+]2CC)Oc2ccc(-c3ccccc3)cc21	Vif imaging 146.7
CCc1c(C)nc2c(-c3ccccc3)c[nH]n2c1=O	Neddylation inh 43
Cc1noc(C)c1NC(=O)N[C@H]1C=C[C@@H](CC(=O)NCc2ccc(Cl)c(Cl)c2)O[C@@H]1CO	none (no result: dFosB activator, Neddylation inh, Bfl-1 A1 inh, Vif imaging)
NC(=O)c1cc2cc(Cl)ccc2o/c1=N/NC(=O)c1cccs1	GSIS activator 43
CCCNC(=O)N(C)C[C@H]1Oc2cc(C#CC3CC3)ccc2S(=O)(=O)N([C@@H](C)CO)C[C@H]1C	none (no result: dFosB activator, Neddylation inh, Bfl-1 A1 inh, Vif imaging)
COc1ccc(S(=O)(=O)N2C(=O)/C(=C3\SC(N)=NC3=O)c3ccccc32)cc1	dFosB activator 24
C[C@@H]1CC=CCCNC(=O)[C@H](C)N(C)C(=O)c2ccccc2O1 (mixture of isomers)	none (no result: dFosB activator, Neddylation inh, Bfl-1 A1 inh, Vif imaging)
CCOCCOC(=O)c1[nH]c2c(c1C)C(=O)CC(c1ccc(N(C)C)cc1)C2 (stereo unspecified)	none
Cc1cccc(C(=O)NC(=S)NNC(=O)COc2c(C)cccc2C)c1	GSIS activator 75.9
CC(C)(C)NC(=O)CSc1nc(O)cc(=O)n1-c1ccccc1	Vif imaging 94
COc1ccc(CCN2C(=O)CC(Cc3ccccc3)C2=O)cc1OC (stereo unspecified)	GSIS activator 70.2
Cn1c(-c2ccc(Cl)cc2)ccc(C#N)c1=O	none (no result: GSIS activator)
O=C(CN1C(=O)/C(=C/c2ccc(Cl)cc2)SC1=S)NC1C=CS(=O)(=O)C1 (stereo unspecified)	dFosB activator 23
Cc1cc(OCC(O)CNC(C)c2ccccc2)ccc1C(C)C (stereo unspecified)	GSIS activator 379
CCOC(=O)Cc1c(C)nc2c(-c3ccccc3)c[nH]n2c1=O	none (not shown: Neddylation inh, GSIS activator)
COCCCNC(=O)C(=O)NCC(c1ccco1)N1CCN(c2ccc(OC)cc2)CC1 (stereo unspecified)	GSIS activator 49.6
COc1ccc(/C=C2/C(=O)OCc3cc(OC)c(OC)cc32)cc1	GSIS activator 112.6
C[C@@H]1CN([C@@H](C)CO)C(=O)Cc2cc(NC(=O)Cc3cn(C)c4ccccc34)ccc2O[C@@H]1CN(C)CC1CC1	none (no result: dFosB activator, Neddylation inh, Bfl-1 A1 inh, Vif imaging)
O=C(C[C@H]1CC[C@H](NC(=O)c2ccc3c(c2)OCO3)[C@H](CO)O1)NCc1ccc(F)cc1	none (no result: dFosB activator, Neddylation inh, Bfl-1 A1 inh, Vif imaging)
COc1ccccc1OCc1nc(C#N)c(NCCCn2ccnc2)o1	none
Cn1c(=O)c2c(ncn2Cc2ccccc2)n(C)c1=O	none (no result: Bfl-1 A1 inh, GSIS activator)
C[C@@H]1CCCCO[C@H](CN(C)C)[C@H](C)CN([C@H](C)CO)C(=O)c2cc(NC(=O)Nc3cccc4ccccc34)ccc2O1	none (no result: dFosB activator, Neddylation inh, Bfl-1 A1 inh, Vif imaging)
C[C@H](CO)N1C[C@H](C)[C@@H](CN(C)C(=O)C2CC2)Oc2cc(-c3ccccc3)ccc2S1(=O)=O	none (no result: dFosB activator, Neddylation inh, Bfl-1 A1 inh, Vif imaging)
O=c1[nH]c2ccccc2nc1-c1nnnn1C1CCCC1	GSIS activator 49 (not shown: dFosB activator, Neddylation inh, Bfl-1 A1 inh, Vif imaging)
Cc1cc(C)cc(C(=O)OCC(=O)Nc2ncccn2)c1	Vif imaging 56
COc1cc(-c2cc(C(=O)N3CCCCCC3)c3ccccc3n2)cc(OC)c1OC	Neddylation inh 50 (not shown: Bfl-1 A1 inh)
CCC(OC(=O)c1ccc(S(C)(=O)=O)c([N+](=O)[O-])c1)C(=O)NC1C2CC3CC(C2)CC1C3 (stereo unspecified)	none (no result: dFosB activator, Bfl-1 A1 inh)
NC(=O)c1nsc(C(=O)N(Cc2cccnc2)C(C(=O)NCc2ccc(F)cc2)c2ccc(O)cc2)c1N (stereo unspecified)	Vif imaging 51.1
COc1cc2c(cc1OC)-c1cc(Nc3ccccc3C)nc(=O)n1CC2	GSIS activator 52.8
COc1ccc(/C=N/NC(=O)c2cccnc2)c2ccccc12	none
Nc1nc2ccc(Cl)cc2cc1C(=O)NCCc1ccc(Cl)cc1Cl	GSIS activator 62 (no result: dFosB activator, Bfl-1 A1 inh, Vif imaging)
C/C=C/c1ccccc1[C@H]1[C@@H](C#N)N(S(=O)(=O)c2cccc(F)c2)[C@H]1CO	none (no result: dFosB activator, Neddylation inh, Bfl-1 A1 inh, Vif imaging)
C/C=C/c1ccc([C@H]2[C@H](CO)N(S(=O)(=O)Cc3ccccc3)C23CN(C(=O)C2CC2)C3)cc1	none (no result: dFosB activator, Neddylation inh, Bfl-1 A1 inh, Vif imaging)
CCNc1nc(NCC)nc(Nn2cnnc2)n1	GSIS activator 56.3
COc1ccc(CCC(=O)OCC(=O)Nc2ccc3[nH]c(=O)[nH]c3c2)cc1	GSIS activator 45
O=C(c1ccco1)N(Cc1ccc(Cl)cc1)C1CCS(=O)(=O)C1 (stereo unspecified)	GSIS activator 42
O=C(Nc1ccccc1F)N[C@@H]1CC[C@@H](CCNS(=O)(=O)c2ccc(Cl)cc2)O[C@H]1CO	none (no result: dFosB activator, Neddylation inh, Bfl-1 A1 inh, Vif imaging)
CC(CCc1ccccc1)NC(=O)/C=C/c1ccccc1 (stereo unspecified)	none (no result: GSIS activator)
C[C@H]1CN([C@@H](C)CO)C(=O)c2cc(NC(=O)Nc3cccc4ccccc34)ccc2O[C@@H]1CN(C)Cc1ccc(C(=O)Nc2ccccc2N)cc1	none (no result: dFosB activator, Neddylation inh, Bfl-1 A1 inh, Vif imaging)
O=C(COc1ccc2c3c(c(=O)oc2c1)CCCC3)NC(Cc1ccc(Cl)cc1)C(=O)O (stereo unspecified)	none (no result: GSIS activator)
O=C1NC(=S)S/C1=C/c1ccc(N2CCOCC2)o1	dFosB activator 49 (no result: GSIS activator)
CCC(=O)Nc1nnc(-c2ccncc2)s1	Neddylation inh 52
